Source: the supplement of paper PMC10849652
About 7,900 targets were measured; listed, in parts, are those with a hit and a random draw of the rest. About 0.6% of all pairs of compound and target were hits.

compound: C#Cc1cccc(Nc2ncnc3cc(OCCOC)c(OCCOC)cc23)c1 [erlotinib]; assay: log2 fold change, soluble protein after heating vs DMSO (PISA); higher = thermal stabilisation; K562 cells, 10 uM, 30 min; active = over 0.2 and 3.5 SD of the protein, either way, in both replicates (recomputed)
How it was run: (§1)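 K562 cells at 2×10^6 cells/mL were treated with 10 μM compound for 30 min. Aliquots were heated for 3 min across 48°C-58°C, pooled, and extracted in PBS with 0.5% NP-40 at 4°C; soluble protein was the supernatant after 21,000xg for 90 min. Soluble protein was quantified by TMTpro 16plex LC-MS/MS with channel sums equalised, and reported as log2 fold change in thermal stability against DMSO controls, with values from duplicates.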

Chain of UniProt P35227 (P35227 whole entry, looked up): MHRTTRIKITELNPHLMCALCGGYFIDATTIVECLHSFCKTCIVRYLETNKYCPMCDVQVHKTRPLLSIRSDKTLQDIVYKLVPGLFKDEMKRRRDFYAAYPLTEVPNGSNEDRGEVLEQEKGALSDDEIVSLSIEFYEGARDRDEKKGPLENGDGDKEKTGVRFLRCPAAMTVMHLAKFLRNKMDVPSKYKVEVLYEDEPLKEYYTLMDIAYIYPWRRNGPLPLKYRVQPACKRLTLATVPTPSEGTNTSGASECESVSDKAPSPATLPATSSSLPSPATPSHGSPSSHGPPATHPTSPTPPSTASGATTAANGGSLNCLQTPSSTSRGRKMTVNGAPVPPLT
Chain of UniProt Q9UPN7 (Q9UPN7 whole entry, looked up): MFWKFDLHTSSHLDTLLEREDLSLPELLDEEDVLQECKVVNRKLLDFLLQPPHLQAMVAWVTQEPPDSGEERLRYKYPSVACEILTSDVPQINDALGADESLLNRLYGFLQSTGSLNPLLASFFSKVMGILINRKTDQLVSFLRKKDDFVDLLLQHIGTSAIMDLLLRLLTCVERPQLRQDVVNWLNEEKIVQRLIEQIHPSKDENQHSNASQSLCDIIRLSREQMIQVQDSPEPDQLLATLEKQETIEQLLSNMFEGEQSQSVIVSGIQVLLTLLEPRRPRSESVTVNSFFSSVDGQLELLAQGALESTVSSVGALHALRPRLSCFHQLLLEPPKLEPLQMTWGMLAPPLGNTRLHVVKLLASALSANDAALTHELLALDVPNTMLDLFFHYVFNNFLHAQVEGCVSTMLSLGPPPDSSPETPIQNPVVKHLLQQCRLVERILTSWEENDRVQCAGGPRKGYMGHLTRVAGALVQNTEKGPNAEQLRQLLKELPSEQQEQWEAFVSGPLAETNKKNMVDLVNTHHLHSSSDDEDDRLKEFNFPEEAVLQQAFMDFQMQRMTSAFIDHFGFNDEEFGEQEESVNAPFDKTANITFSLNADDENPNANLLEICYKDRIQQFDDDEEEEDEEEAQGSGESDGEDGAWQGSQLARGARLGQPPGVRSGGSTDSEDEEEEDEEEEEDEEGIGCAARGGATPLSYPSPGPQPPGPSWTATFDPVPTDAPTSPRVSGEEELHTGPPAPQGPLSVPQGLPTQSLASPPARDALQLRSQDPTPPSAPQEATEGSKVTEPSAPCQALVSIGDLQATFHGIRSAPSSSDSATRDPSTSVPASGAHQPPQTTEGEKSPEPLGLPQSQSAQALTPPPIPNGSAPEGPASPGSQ
Chain of UniProt Q15111 (Q15111 whole entry, looked up): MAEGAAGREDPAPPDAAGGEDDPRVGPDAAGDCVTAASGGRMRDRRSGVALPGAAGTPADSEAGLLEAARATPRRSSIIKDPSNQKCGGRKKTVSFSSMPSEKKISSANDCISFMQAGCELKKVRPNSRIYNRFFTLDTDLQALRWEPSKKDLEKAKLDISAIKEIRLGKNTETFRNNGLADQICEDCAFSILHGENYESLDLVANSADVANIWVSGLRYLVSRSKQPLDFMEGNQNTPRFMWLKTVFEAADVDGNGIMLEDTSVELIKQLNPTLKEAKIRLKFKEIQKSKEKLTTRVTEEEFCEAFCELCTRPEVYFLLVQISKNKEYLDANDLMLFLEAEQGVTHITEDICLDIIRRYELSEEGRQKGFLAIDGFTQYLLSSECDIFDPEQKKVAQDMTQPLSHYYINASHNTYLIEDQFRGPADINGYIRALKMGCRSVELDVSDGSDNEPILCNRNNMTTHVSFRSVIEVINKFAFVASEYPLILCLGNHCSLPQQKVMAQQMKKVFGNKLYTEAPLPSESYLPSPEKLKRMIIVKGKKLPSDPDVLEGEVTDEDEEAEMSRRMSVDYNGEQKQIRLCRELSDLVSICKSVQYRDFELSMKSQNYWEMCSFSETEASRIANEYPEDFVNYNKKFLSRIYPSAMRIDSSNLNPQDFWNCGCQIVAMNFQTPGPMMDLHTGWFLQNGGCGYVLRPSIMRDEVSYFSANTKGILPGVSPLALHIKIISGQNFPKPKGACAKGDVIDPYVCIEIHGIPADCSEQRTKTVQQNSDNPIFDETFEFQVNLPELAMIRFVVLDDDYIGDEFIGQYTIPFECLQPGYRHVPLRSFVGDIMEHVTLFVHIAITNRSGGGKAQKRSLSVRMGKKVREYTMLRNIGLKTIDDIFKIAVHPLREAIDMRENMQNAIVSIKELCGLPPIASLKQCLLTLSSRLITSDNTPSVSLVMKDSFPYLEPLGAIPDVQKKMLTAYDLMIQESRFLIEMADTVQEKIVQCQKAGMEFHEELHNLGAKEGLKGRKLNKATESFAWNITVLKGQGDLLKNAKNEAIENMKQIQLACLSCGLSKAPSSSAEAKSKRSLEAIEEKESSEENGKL
Chain of UniProt Q8WUK0 (Q8WUK0 whole entry, looked up): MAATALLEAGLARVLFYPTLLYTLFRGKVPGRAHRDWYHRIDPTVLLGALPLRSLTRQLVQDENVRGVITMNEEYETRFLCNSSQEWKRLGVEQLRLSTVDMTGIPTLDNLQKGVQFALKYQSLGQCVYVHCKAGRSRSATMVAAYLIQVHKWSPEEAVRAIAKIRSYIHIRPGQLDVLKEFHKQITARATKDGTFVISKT
Chain of UniProt Q8N4L2 (Q8N4L2 whole entry, looked up): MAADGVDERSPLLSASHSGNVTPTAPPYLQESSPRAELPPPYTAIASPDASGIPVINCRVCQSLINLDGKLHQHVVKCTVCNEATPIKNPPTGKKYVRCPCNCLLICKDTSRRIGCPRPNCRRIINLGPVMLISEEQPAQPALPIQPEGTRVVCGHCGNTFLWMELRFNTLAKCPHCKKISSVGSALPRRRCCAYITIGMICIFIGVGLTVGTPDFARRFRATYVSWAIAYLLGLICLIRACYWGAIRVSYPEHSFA
Chain of UniProt O95602 (O95602 whole entry, looked up): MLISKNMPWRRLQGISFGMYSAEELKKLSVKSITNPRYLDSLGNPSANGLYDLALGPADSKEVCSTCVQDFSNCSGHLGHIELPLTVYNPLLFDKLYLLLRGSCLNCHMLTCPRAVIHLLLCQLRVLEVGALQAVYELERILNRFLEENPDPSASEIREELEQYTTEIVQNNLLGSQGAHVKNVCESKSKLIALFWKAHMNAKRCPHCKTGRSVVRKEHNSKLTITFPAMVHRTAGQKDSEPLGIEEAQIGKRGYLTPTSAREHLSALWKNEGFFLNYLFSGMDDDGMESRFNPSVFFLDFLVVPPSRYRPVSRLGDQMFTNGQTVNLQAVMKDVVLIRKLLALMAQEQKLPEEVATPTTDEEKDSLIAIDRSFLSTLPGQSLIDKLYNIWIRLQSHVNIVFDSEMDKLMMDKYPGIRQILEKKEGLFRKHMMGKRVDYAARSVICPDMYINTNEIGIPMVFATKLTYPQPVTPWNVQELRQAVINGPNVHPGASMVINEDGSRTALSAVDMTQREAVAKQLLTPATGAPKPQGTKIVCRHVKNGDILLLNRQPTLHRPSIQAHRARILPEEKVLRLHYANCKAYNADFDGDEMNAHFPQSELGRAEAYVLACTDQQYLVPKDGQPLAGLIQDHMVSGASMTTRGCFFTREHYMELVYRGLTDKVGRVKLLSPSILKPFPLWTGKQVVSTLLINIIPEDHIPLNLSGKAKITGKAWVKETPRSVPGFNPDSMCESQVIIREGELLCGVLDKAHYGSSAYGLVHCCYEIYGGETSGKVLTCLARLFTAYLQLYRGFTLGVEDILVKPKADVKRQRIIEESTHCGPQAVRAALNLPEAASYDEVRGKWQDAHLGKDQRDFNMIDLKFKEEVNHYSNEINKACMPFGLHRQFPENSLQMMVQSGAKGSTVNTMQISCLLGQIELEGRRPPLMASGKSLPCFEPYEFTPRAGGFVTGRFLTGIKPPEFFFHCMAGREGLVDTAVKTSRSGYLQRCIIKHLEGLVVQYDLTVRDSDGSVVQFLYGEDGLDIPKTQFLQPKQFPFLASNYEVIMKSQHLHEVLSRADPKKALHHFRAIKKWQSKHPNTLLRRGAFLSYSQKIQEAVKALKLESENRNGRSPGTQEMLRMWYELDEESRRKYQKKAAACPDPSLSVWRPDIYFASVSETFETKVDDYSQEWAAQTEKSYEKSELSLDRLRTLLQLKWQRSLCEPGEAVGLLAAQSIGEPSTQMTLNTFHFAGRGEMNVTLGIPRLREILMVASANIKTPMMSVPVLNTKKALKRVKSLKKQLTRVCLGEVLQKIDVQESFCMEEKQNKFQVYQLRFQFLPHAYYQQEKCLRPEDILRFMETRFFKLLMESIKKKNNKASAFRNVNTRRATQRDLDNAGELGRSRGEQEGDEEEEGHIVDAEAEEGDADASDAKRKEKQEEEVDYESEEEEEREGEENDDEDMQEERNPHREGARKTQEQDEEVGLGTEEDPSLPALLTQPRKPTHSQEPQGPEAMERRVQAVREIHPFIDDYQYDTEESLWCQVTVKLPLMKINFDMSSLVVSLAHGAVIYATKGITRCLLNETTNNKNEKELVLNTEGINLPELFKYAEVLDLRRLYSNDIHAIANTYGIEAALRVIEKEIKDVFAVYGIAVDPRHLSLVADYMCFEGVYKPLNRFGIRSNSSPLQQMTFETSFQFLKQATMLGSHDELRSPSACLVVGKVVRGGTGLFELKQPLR
Chain of UniProt Q969N2 (Q969N2 whole entry, looked up): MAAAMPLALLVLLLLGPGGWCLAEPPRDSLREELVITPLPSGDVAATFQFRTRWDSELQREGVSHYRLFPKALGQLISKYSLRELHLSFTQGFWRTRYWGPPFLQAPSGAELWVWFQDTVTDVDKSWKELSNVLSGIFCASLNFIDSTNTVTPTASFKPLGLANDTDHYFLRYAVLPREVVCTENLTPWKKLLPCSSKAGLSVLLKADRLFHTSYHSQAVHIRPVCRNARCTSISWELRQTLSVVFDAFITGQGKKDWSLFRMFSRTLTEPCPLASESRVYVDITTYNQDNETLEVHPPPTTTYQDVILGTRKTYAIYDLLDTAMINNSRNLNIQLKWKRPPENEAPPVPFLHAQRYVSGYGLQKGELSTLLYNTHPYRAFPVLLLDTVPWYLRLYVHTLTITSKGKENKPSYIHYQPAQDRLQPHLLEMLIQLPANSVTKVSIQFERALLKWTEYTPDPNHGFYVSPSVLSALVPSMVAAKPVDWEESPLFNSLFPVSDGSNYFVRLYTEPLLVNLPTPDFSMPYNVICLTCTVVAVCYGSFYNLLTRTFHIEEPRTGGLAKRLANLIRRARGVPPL

log2 fold change, inactive:
PLIN2 (UniProt Q99541) 0.033, PCGF2 (UniProt P35227) 0.11, PRKAR1B (UniProt P31321) -0.027, PSMB6 (UniProt P28072) -0.067, PGGHG (UniProt Q32M88) 0.059, PTGFRN (UniProt Q9P2B2) 0.019, PLCL1 (UniProt Q15111) 0.136, PURA (UniProt Q00577) -0.244, PPT1 (UniProt P50897) 0.01, PKN2 (UniProt Q16513) 0.067, PTPMT1 (UniProt Q8WUK0) -0.009, PTMA (UniProt P06454) 0.06, POGLUT1 (UniProt Q8NBL1) 0.006, POLR2C (UniProt P19387) 0.05, PRPF38B (UniProt Q5VTL8) -0.016, PSMA3 (UniProt P25788) -0.052, PJA2 (UniProt O43164) -0.006, PTP4A2 (UniProt Q12974) -0.054, PCYT1B (UniProt Q9Y5K3) 0.05, PPP1R14A (UniProt Q96A00) 0.047, PIK3CB (UniProt P42338) 0.07, POLD3 (UniProt Q15054) 0.083, PSMD11 (UniProt O00231) -0.097, PMM1 (UniProt Q92871) -0.021, PIP4P2 (UniProt Q8N4L2) 0.014, PIGT (UniProt Q969N2) -0.045, POLR2I (UniProt P36954) -0.058, PPP6R1 (UniProt Q9UPN7) -0.022, PRKCQ (UniProt Q04759) 0.036, POLR1A (UniProt O95602) -0.055, PRPSAP2 (UniProt O60256) 0.053, PSME4 (UniProt Q14997) -0.011, PPM1G (UniProt O15355) 0.117, PRKAR2B (UniProt P31323) -0.017, PKN1 isoform 2 (UniProt Q16512) 0.018, PRCP (UniProt P42785) -0.028

compound: C/C(=N\NC(=O)C1=CC(=CC=C1)S(=O)(=O)N2CCOCC2)/C3=C(C=CC(=C3)Cl)O; assay: as above
How it was run: as §1

log2 fold change, inactive:
PLIN2 (UniProt Q99541) 0.028, PCGF2 (UniProt P35227) 0.037, PRKAR1B (UniProt P31321) -0.056, PSMB6 (UniProt P28072) -0.079, PGGHG (UniProt Q32M88) 0.114, PTGFRN (UniProt Q9P2B2) -0.006, PLCL1 (UniProt Q15111) -0.122, PURA (UniProt Q00577) -0.208, PPT1 (UniProt P50897) -0.011, PKN2 (UniProt Q16513) 0.073, PTPMT1 (UniProt Q8WUK0) -0.017, PTMA (UniProt P06454) 0.159, POGLUT1 (UniProt Q8NBL1) -0.046, POLR2C (UniProt P19387) 0.037, PRPF38B (UniProt Q5VTL8) 0.022, PSMA3 (UniProt P25788) -0.075, PJA2 (UniProt O43164) -0.047, PTP4A2 (UniProt Q12974) 0.03, PCYT1B (UniProt Q9Y5K3) 0.068, PPP1R14A (UniProt Q96A00) 0.004, PIK3CB (UniProt P42338) 0.018, POLD3 (UniProt Q15054) 0.131, PSMD11 (UniProt O00231) -0.023, PMM1 (UniProt Q92871) -0.041, PIP4P2 (UniProt Q8N4L2) -0.066, PIGT (UniProt Q969N2) 0.037, POLR2I (UniProt P36954) -0.107, PPP6R1 (UniProt Q9UPN7) -0.017, PRKCQ (UniProt Q04759) 0.047, POLR1A (UniProt O95602) -0.236, PRPSAP2 (UniProt O60256) 0.033, PSME4 (UniProt Q14997) 0.017, PPM1G (UniProt O15355) 0.118, PRKAR2B (UniProt P31323) 0.066, PKN1 isoform 2 (UniProt Q16512) 0.088, PRCP (UniProt P42785) 0.013
